Test results reported in the supplement of paper PMC3545927.
The list shows a part of the results. The hit rate among all sequences tested is not known here.

Molecular target: furin, P09958
Experiment: furin cleavage Z-score vs untreated control; higher = more cleavage, active = 3.5 or more, inactive = 1 or less, 8 variable residues between constant flanks
Summary of the method: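 Purified furin cleaved 8-mer peptides that were fused to a cDNA oligonucleotide and held on magnetic beads by their N-terminus. Each 0.01 ml reaction used a 1:10 enzyme:substrate ratio in 50 mM HEPES pH 7.5 with CaCl2 and NaCl and ran 7.5, 15 or 30 min. Released DNA was adapter-tagged by PCR and sequenced, and read counts gave abundance. The cleavage Z-score came from log counts against furin-free reactions, lowess-adjusted and scaled by median absolute deviation.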

Sequence of furin, P09958 (P09958 whole entry): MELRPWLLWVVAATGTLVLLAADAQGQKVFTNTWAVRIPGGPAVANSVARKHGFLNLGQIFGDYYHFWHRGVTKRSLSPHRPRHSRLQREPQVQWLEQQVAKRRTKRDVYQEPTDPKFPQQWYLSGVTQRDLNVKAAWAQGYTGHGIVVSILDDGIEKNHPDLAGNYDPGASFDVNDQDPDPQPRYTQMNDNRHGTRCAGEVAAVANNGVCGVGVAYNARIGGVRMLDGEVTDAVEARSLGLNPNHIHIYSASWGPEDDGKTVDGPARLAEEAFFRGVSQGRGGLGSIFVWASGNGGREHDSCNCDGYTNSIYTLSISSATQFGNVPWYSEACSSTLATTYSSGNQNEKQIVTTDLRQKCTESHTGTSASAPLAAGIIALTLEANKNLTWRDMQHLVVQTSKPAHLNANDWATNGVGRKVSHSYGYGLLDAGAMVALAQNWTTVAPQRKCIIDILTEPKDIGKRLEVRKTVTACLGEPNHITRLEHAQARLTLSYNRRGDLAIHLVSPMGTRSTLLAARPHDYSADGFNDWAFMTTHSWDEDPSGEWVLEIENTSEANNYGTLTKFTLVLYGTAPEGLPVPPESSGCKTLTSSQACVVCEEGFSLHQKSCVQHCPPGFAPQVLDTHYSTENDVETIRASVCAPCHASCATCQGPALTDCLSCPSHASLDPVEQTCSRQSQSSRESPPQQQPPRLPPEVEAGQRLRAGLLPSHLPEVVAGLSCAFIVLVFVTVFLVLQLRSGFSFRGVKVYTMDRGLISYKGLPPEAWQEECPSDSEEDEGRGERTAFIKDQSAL

Sequence | furin cleavage Z-score (7.5 min) | furin cleavage Z-score (15 min) | furin cleavage Z-score (30 min)
CARCWVAMTPAGNASASA [HC279] | -1.59 (inactive) | 1.01 | -0.0231 (inactive)
CARVRRLFCRAGNASASA [FS-2245] | 0.941 (inactive) | 1.51 | 0.361 (inactive)
CARVRRAIPRAGNASASA [FS-3123] | 5.13 (active) | 4.64 (active) | 6.32 (active)
CARVRRAGQGAGNASASA [FS-2106] | 3.76 (active) | 5.43 (active) | 4.94 (active)
CARVRKDGGGAGNASASA [FS-2842] | -0.741 (inactive) | 1.03 | -1.03 (inactive)
CASVSHARPRAGNASASA [HC1652] | 0.173 (inactive) | -1.3 (inactive) | -0.282 (inactive)
CARVRRAATPAGNASASA [FS-2621] | 11.8 (active) | 12.6 (active) | 10.3 (active)
CARVRRQIHAAGNASASA [FS-2319] | 8.32 (active) | 8.68 (active) | 7.57 (active)
CAMEEFSQHLAGNASASA [HC6] | -0.132 (inactive) | -1.04 (inactive) | -0.188 (inactive)
CAADTVDGAGAGNASASA [CS9] | 0.142 (inactive) | -1.09 (inactive) | -0.572 (inactive)
CADEECSQHLAGNASASA [HC1671] | 0.117 (inactive) | 0.56 (inactive) | -0.0902 (inactive)
CAEAVTSTWVAGNASASA [HC2163] | 1.01 | -0.993 (inactive) | -0.235 (inactive)
CAYTPCSGSWAGNASASA [HC1829] | -0.863 (inactive) | -0.615 (inactive) | -0.179 (inactive)
CAEVHTSTWVAGNASASA [HC2195] | 0.614 (inactive) | -0.225 (inactive) | 1.53
CARVRREDTPAGNASASA [FS-3125] | 7.61 (active) | 7.5 (active) | 6.22 (active)
CARFKKFATEAGNASASA [FS-1700] | 0.401 (inactive) | 0.983 (inactive) | -0.463 (inactive)
CAAGRRSEAEAGNASASA [FS-1877] | -2 (inactive) | -1.75 (inactive) | -0.59 (inactive)
CARFKRWKAEAGNASASA [FS-1853] | 3.27 | 4.72 (active) | 6.24 (active)
CARWGRSAQGAGNASASA [FS-3130] | 4.05 (active) | 4 (active) | 4.18 (active)
CARVRRSTAEAGNASASA [FS-2388] | 12.5 (active) | 12.2 (active) | 8.54 (active)
CAAFKIMSGEAGNASASA [HC1093] | -0.371 (inactive) | -0.656 (inactive) | -1.3 (inactive)
CADPSHITAEAGNASASA [HC1249] | -0.448 (inactive) | -0.687 (inactive) | -1.36 (inactive)

Sequence | furin cleavage Z-score (7.5 min) | furin cleavage Z-score (15 min) | furin cleavage Z-score (30 min)
CARPPRPAQGAGNASASA [FS-2057] | -0.496 (inactive) | -0.739 (inactive) | -0.973 (inactive)
CARPDRSSQGAGNASASA [FS-3016] | -1.72 (inactive) | -1.8 (inactive) | -1.46 (inactive)
CAFTAGYSGGAGNASASA [HC1646] | -0.828 (inactive) | -0.656 (inactive) | -0.88 (inactive)
CAESPCHRPSAGNASASA [HC2337] | 1.16 | 0.888 (inactive) | -0.202 (inactive)
CATTPCSGSYAGNASASA [HC1929] | -0.34 (inactive) | -0.574 (inactive) | 0.025 (inactive)
CASTICSAHLAGNASASA [HC2504] | 1.31 | -0.501 (inactive) | 1.12
CAVPGAVYTFAGNASASA [HC552] | -0.518 (inactive) | 0.509 (inactive) | -0.772 (inactive)
CARALRSSGTAGNASASA [FS-1944] | -0.0204 (inactive) | -0.353 (inactive) | 0.495 (inactive)
CARSCRAAQAAGNASASA [FS-3076] | 0.547 (inactive) | 1.19 | 1.76
CARALRSLDLAGNASASA [FS-2325] | 3.52 (active) | 2.8 | 4.65 (active)
CARVRRAAQAAGNASASA [FS-2535] | 8.23 (active) | 7.6 (active) | 6.83 (active)
CAPAAYAAQGAGNASASA [HC781] | 0.244 (inactive) | 1.54 | 0.00948 (inactive)
CARVRRQLDRAGNASASA [FS-3174] | 10.3 (active) | 12.6 (active) | 9.92 (active)
CARVRRAAQGAGNASASA [FS-2105] | 8.98 (active) | 8.61 (active) | 7.68 (active)
CARALRSVSRAGNASASA [FS-2641] | -0.658 (inactive) | -0.337 (inactive) | 0.074 (inactive)
CARTDRSSDRAGNASASA [FS-1796] | -0.725 (inactive) | -1.9 (inactive) | -1.59 (inactive)
CATTPCSGKWAGNASASA [HC1914] | -1.59 (inactive) | 1.19 | -1.38 (inactive)
CAPPQPEYDLAGNASASA [HC1547] | -0.102 (inactive) | 2.02 | -0.964 (inactive)
CAVQARDLGPAGNASASA [FS-1874] | -2.04 (inactive) | -0.417 (inactive) | -1.57 (inactive)
CAEVVTSTWCAGNASASA [HC2260] | -0.517 (inactive) | 2.75 | 0.14 (inactive)
CARVRRAAAEAGNASASA [FS-2104] | 12.4 (active) | 11.6 (active) | 8.72 (active)
CARVRRRLDLAGNASASA [FS-2843] | 2.08 | 5.18 (active) | 6.19 (active)
